In PubChem BioAssay AID624351 (Southern Research Specialized Biocontainment Screening …, 2012):
The whole screen tested about 2,400 compounds, of which about 1,400 (58%) were called active. The set was probably picked from earlier hits. Some of the results follow. Values without a mark were called inactive.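 How the source made its calls: active means inhibition of 30% or more at any tested dose; inconclusive means primary hits over the limit that were never retested; inactive means the rest.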

Test: ADP Hunter readout inhibition without MgcRacGAP – biochemical, coupled enzyme counter-screen, artefact control for MgcRacGAP inhibitor project, dose response (AID 624351);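 further: signal is the ADP detection kit reading of free GDP without any GAP enzyme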;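 on inhibition: 0% = median positive control wells and 100% = median negative control wells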
Settings: fluorescence, no MgcRacGAP; series mostly up to 80 µM; inhibition: at the top concentration

SMILES | inhibition | IC50
O=C1NC(=S)S/C1=C\C=C\c1ccc([N+](=O)[O-])o1 | 6.48% | 
Cc1cccn2c(CNC3CCCc4ccccc43)c(C(=O)N3CCCCC3)nc12 (centres undefined) | -1.5% | 
COc1ccc(C(=O)N2CCN(CCCc3ccccc3)CC2)cc1OC | 18.2% | 
Cc1cnc(C(=O)Oc2ccc(-c3ccccc3)cc2)cn1 | 19.4% | 
COc1cccc(-c2ncc3ccccn23)c1 | 16.3% | 
CC1CN(CCCCN2C(=O)c3ccccc3C2=O)CC(C)O1 (centres undefined) | 16.3% | 
CC(C)N(c1ccccc1)c1ccc(NC(=S)NCCN(C)C)cc1 | 9.78% | 
CN(C)c1ncc(C2=C(Cl)C(=O)C(N3CCCC3)=C(Cl)C2=O)s1 | -12.5% [at 10 µM] | 
CC(=O)c1ccc(NC(=S)Nc2ccc3[nH]c(=O)[nH]c3c2)cc1 | 8.57% | 
O=C(c1ccccc1)c1ccc(C(=O)N2CCN(c3ccc(O)cc3)CC2)cc1 |  | 39 µM (active)
COc1cc(C)c(N)cc1C(C)C |  | 34.2 µM (active)
CCCc1c(C)[nH]c2ccc(C(=O)O)cc2c1=S | 4.17% | 
CC(NCc1ccc(S(N)(=O)=O)cc1)C(=O)N1c2ccccc2CC1C (centres undefined) | 14.8% | 
CCN(CC)c1ccc(/C=N/N2CCN(Cc3ccccc3)CC2)cc1 |  | 75.1 µM (active)
COc1ccc(N=Nc2cc(OC)c(N)cc2OC)cc1 |  | 39.2 µM (active)
CC(=O)N1CCN(c2ccc(NCc3ccc(C(C)C)cc3)cc2)CC1 |  | 8.85 µM (active)
Nc1ccc(N2CCN(c3cccc(Cl)c3)CC2)cc1 |  | 18.6 µM (active)
COc1cc(C=NNC(=O)c2ccccc2-n2cccc2)ccc1O |  | 36.4 µM (active)
CN1CCN(CCOCCOc2ccc(Br)cc2Cl)CC1 | 17.7% | 
O=[N+]([O-])c1ccccc1OCCNCc1ccccc1 | -0.42% | 
S=C(NCc1ccco1)NCc1ccco1 | 1.64% | 
CCCSC1=N/C(=C\C=C\c2ccco2)C(=O)S1 | -4.75% | 

SMILES | inhibition | IC50
O=C(CN1CCN(c2ccc(O)cc2)CC1)NCC(=O)Nc1ccc(F)c(F)c1F |  | 61.8 µM (active)
CN(C1CCCCC1)S(=O)(=O)c1cccc2nsnc12 | 4.2% | 
CCCCNc1cc(NC(C)=O)cc2cc(OC)c(OC)cc12 |  | 52.3 µM (active)
C(=N\N1CCOCC1)/c1nc(-c2ccccc2)n2ccccc12 |  | 25.7 µM (active)
Cc1cc(=O)c2c(O)c(O)ccc2o1 |  | 41.8 µM (active)
O=c1c(-c2cccc(Cl)c2)c[nH]n1-c1ccccc1 |  | 52.1 µM (active)
COc1cc(Sc2ccc(C)cc2)c(OC)cc1N |  | 22.5 µM (active)
NC(=NCCCCCCN=C(N)/N=C(\N)Nc1ccc(Cl)cc1)/N=C(\N)Nc1ccc(Cl)cc1 | 7.86% | 
Cc1cc(C)c(OCCCCN(C)Cc2ccccc2)c(C)c1 | 14.7% | 
CCOc1cc(/C=N/NC(=O)CCc2n[nH]c(=O)[nH]c2=O)ccc1O |  | 55.6 µM (active)
CC(=O)Nc1ccc(OC(=O)c2cc3ccccc3oc2=O)cc1 | 13.8% | 
CC1=C(C)CS(=O)N(S(=O)(=O)c2ccc(Cl)cc2)C1 (centres undefined) | -1.25% | 
COc1ccc(NC(=O)C(C)N2CCN(C)CC2)cc1 (centres undefined) | 25% | 
COc1ccc(NCc2cccnc2)cc1 |  | 54.6 µM (active)
O=C(COC(=O)COc1ccc(Nc2ccccc2)cc1)NCc1ccco1 |  | 79.9 µM (active)
O=C(O)c1cccc(N2C(=O)/C(=C/c3ccc(SCc4ccc(Cl)cc4)o3)SC2=S)c1 | 1.08% | 
O=[N+]([O-])c1ccc(C2CC(c3ccccc3)=Nc3ccccc3S2)cc1 (centres undefined) | 2.52% | 
COc1ccc2c(-c3ccccc3)cc(N3CCOCC3)nc2c1 | -30.5% | 
CCOC(=O)C1CCN(Cc2cn[nH]c2-c2ccccc2)CC1 | 16.9% | 
Cc1cs/c(=N\N=C\c2ccc(O)cc2)n1Cc1ccco1 |  | 25.9 µM (active)
O=C(Cn1sc2ccccc2c1=O)Nc1ccc(F)cc1 | 6.79% | 
CC1(C)CC(=O)C2=C(C1)Nc1ccccc1S2 |  | 23.1 µM (active)

SMILES | inhibition | IC50
CCCc1nc2ccccc2c(=O)n1/N=C/c1ccc(O)c(O)c1 |  | 41.7 µM (active)
Cc1cccc2c(N)c3c(nc12)N(C)CC3 | -29.6% | 
NS(=O)(=O)c1ccc(Nc2nc(-c3ccc(O)cc3)cs2)cc1 |  | 20.9 µM (active)
Cc1ccc(C)n1/N=C1/NC(=O)CS1 | -5.01% [at 10 µM] | 
Oc1ccc(/C=N/Nc2nccnc2Cl)cc1 |  | 21.1 µM (active)
Cc1nc(Cl)cc(N/N=C/c2ccc(O)cc2O)n1 |  | 17.3 µM (active)
COc1cc(/C=c2\sc3n(c2=O)CCCN=3)ccc1O |  | 17.7 µM (active)
O=C(CN1CCN(c2ccccn2)CC1)Nc1ccc(F)cc1 | 25.8% | 
COc1ccc(NC(=O)Nc2ccc(N(C)C)cc2)cc1 |  | 21.9 µM (active)
CCn1c(=S)[nH]c2sc3c(c2c1=O)CCCC3 |  | 35 µM (active)
N#C/C(=C/c1ccc(O)c(O)c1)C(=O)NCc1ccc(Cl)cc1 |  | 36.5 µM (active)
CCC(C)n1c(=S)[nH]c2c(sc3ccc([N+](=O)[O-])cc32)c1=O (centres undefined) |  | 58.8 µM (active)
COc1cccc2[nH]c(C(=O)NN)c(N)c12 | 19.8% | 
CN=c1scc(-c2ccc(F)cc2)n1/N=C/c1ccc(O)c(O)c1 |  | 38.6 µM (active)
CC(C)n1cc(/C=N/Nc2ccc(Cl)c(C(=O)O)c2)c2ccccc21 | 26% | 
CCN1CCCC1CNCC(=O)Nc1ccc(OC(F)(F)F)cc1 (centres undefined) | 16.9% | 
CCOC(=O)CSC1=NC(=O)/C(=C\c2ccc(OC(C)=O)cc2)S1 | 24.3% | 
COc1cc(/C=N/N(C)c2ccccc2)ccc1O |  | 17.3 µM (active)
Cc1ccc(NC(=O)CNCCCN2CCOCC2)cc1S(=O)(=O)N1CCCCC1 | 21% | 
CC(=O)N1CCC(=NNC(=O)c2cc3ccccc3cc2O)CC1 | 24.4% | 
